Activity calls are given as the source filed them.
Columns and labels:
[1] = E. coli DRC41 culture turbidity changes, primary screen, E. coli filamentation inducer project, strain DRC41, OD650, 48 h (AID 1152);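 further: E. coli MC1000 strain DRC41 lacking acrAB efflux pump and sulA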; settings: E. coli DRC41 (acrAB sulA), higher = more signal, called active from +8 up or from −8 down
[2] = small-molecule binders of probe aLefty1, primary screen, biochemical, small-molecule microarray, 635/667 nm fluorescence (AID 1153); settings: higher = more signal;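 further: score merges spot fluorescence with signal-to-noise ratio from the scanned slide images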
[3] = PSAC antagonists in infected red cells, primary screen, cell-based, P. falciparum Indochina, OD700, 1 h (AID 1154); settings: P. falciparum Indochina infected RBC osmotic lysis, higher = more signal, called active from +8 up or from −8 down
[4] = PSAC antagonists in infected red cells, primary screen, cell-based, P. falciparum Indochina, OD700, 2 h (AID 1155);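 further: lysis reports solute entry through the parasite surface anion channel PSAC; channel blockers reduce lysis of infected cells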; settings: P. falciparum Indochina infected erythrocytes, osmotic lysis OD700; higher = more signal, called active from +8 up or from −8 down
[5] = osmotic lysis modulators in infected erythrocytes, primary screen, PSAC antagonist project, cell-based, P. falciparum Indochina, OD700, 3 h (AID 1156); settings: higher = more signal, called active from +8 up or from −8 down
[6] = PSAC antagonists in infected red cells, primary screen, cell-based, P. falciparum Indochina, OD700, 18 h (AID 1157); settings: P. falciparum Indochina infected erythrocytes, osmotic lysis OD700, 18 h; higher = more signal, called active from +8 up or from −8 down
[7] = modulators of S6 phosphorylation in cells, primary screen, cell-based, A549, cytoblot, luminescence, serum-stimulated (AID 1158); settings: A549 phospho-S6 cytoblot, 5 h, higher = more signal;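 further: serum-stimulated A549 lung adenocarcinoma cells; signal is phosphorylated S6 detected by cytoblot immunostaining with HRP secondary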
[8] = biological target: NADPH oxidase 2 (Homo sapiens) (UniProt P04839); assay: NOX2-dependent H2O2 signal modulators, primary screen, NOX inhibitor project, cell-based, HEK293-NOX2, PMA-stimulated, Amplex Red fluorescence (AID 1159); settings: 45 min, higher = more signal, called active from +8 up or from −8 down; further: test concentration not given here
Chain of NADPH oxidase 2 (Homo sapiens) (P04839 whole entry, looked up): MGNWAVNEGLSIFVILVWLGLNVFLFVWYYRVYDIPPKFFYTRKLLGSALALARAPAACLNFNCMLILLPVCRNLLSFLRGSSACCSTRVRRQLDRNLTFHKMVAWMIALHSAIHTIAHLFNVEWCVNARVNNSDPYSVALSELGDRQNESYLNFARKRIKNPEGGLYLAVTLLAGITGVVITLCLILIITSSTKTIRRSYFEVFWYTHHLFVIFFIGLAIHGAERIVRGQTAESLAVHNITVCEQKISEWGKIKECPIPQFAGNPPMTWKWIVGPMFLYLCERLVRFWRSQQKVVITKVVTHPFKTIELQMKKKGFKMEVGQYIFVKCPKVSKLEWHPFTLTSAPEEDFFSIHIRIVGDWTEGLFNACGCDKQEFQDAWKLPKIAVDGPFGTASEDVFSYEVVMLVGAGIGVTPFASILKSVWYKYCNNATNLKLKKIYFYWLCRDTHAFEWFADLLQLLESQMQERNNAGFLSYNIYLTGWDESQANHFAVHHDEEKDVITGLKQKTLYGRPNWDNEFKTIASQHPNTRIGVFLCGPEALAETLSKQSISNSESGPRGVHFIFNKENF

[9] = biological target: NADPH oxidase 4 (Homo sapiens) (UniProt Q9NPH5); assay: NOX4-dependent H2O2 signal modulators, primary screen, NOX inhibitor project, cell-based, HEK293-NOX4, tetracycline-induced, Amplex Red fluorescence (AID 1160); settings: 45 min, higher = more signal, called active from +8 up or from −8 down
Chain of NADPH oxidase 4 (Homo sapiens) (Q9NPH5 whole entry, looked up): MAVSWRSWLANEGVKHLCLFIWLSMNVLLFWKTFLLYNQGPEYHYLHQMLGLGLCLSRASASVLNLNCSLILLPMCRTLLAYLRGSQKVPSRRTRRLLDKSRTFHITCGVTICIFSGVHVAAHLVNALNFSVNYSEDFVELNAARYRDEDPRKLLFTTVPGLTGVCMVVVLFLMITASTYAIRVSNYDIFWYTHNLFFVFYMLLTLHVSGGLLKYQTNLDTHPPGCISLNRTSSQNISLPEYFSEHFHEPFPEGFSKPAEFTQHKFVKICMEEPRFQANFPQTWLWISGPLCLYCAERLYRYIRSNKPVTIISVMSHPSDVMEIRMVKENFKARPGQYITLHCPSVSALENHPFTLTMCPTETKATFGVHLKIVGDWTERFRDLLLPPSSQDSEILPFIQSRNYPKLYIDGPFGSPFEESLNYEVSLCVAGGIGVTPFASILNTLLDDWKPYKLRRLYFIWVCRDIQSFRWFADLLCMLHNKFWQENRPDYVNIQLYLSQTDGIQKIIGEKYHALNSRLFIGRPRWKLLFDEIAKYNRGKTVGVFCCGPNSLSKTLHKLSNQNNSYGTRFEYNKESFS

[10] = biological target: NADPH oxidase 5 (Homo sapiens) (UniProt Q96PH1); assay: NOX5-dependent H2O2 signal modulators, primary screen, NOX inhibitor project, cell-based, HEK293-NOX5, Amplex Red fluorescence (AID 1161); settings: HEK293-NOX5, ionomycin, 45 min, higher = more signal
Chain of NADPH oxidase 5 (Homo sapiens) (Q96PH1 whole entry, looked up): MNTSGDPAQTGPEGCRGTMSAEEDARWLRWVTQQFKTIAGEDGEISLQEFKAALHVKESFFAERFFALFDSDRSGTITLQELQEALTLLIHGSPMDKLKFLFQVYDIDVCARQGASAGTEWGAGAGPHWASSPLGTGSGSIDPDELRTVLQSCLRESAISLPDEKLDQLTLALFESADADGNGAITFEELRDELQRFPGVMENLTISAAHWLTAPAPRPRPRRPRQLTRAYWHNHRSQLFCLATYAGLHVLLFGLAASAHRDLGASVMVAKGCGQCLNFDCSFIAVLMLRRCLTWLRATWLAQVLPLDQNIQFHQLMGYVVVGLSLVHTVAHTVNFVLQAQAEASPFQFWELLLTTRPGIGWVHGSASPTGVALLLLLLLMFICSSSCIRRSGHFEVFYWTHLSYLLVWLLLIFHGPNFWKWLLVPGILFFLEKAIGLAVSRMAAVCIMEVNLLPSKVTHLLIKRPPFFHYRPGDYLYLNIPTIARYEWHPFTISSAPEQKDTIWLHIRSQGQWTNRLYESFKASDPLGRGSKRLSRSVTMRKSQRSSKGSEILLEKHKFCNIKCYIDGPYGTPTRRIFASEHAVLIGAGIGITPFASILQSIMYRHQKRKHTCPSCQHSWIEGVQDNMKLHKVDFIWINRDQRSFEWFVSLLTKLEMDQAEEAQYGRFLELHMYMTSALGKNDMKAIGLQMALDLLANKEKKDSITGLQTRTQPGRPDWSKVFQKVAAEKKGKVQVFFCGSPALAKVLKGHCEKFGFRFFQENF

SMILES | z-score [1] | composite z-score [2] | z-score [3] | z-score [4] | z-score [5] | z-score [6] | z-score [7] | z-score [8] | z-score [9] | z-score [10]
COCCCNC(=O)[C@@]1(Cc2ccccc2N=[N+]=[N-])COC(c2ccc(OCCCO)cc2)=N1 | 1.21 (inactive) | 0.35 | 27.4 (active) | 16.4 (active) | 2.03 (inactive) | 2.36 (inactive) | -0.44 | -1.62 (inactive) | 0.528 (inactive) | -0.146
COc1ccccc1CN1C(=O)c2ccccc2[C@@]2(Cc3ccccc3N(CC(F)(F)F)C2=O)[C@@H]1c1ccc(CO)cc1 | 0.254 (inactive) | 0.0623 | 0.252 (inactive) | 0.633 (inactive) | -1.9 (inactive) | 0.206 (inactive) | -0.309 | -0.802 (inactive) | -0.565 (inactive) | -0.154
COC(=O)[C@@]1(Cc2ccccc2N=[N+]=[N-])N=C(c2ccc(OCCCO)cc2)O[C@H]1c1ccccc1N=[N+]=[N-] | 1.24 (inactive) | 0.373 | 24.9 (active) | 13.3 (active) | 0.531 (inactive) | 3.93 (inactive) | 0.342 | -1.58 (inactive) | 0.802 (inactive) | -0.833
COc1ccc([Si](C)(C)[C@H]2[C@H](CCn3cc([C@H](O)c4ccccc4)nn3)O[C@@]3(C(=O)N(Cc4ccc(N5C(=O)c6cccc7cccc5c67)cc4)c4ccccc43)[C@@H]2C)cc1 | 0.0759 (inactive) | 0.0091 | 1.97 (inactive) | 0.485 (inactive) | 0.0591 (inactive) | 0.646 (inactive) | 0.243 | 0.892 (inactive) | 0.925 (inactive) | 2.01
CC(CO)N1C(=O)[C@@H]2[C@H]3C(=O)OCC=C[C@H]3OC23C=CCN(C(C)(C)C)C(=O)[C@@H]13 (stereo not given in full) | -0.771 (inactive) | -0.407 | 0.16 (inactive) | -0.0471 (inactive) | -0.0717 (inactive) | -0.23 (inactive) | -0.105 | 0.566 (inactive) | 0.401 (inactive) | 1.43
O=C1O[C@H](c2ccccc2)[C@H](c2ccccc2)N2[C@H]1[C@@H](C(=O)NC[C@H](O)c1ccccc1)[C@]1(C(=O)Nc3ccc(C#CCCO)cc31)[C@H]2c1ccc(OCCO)cc1 | 0.0129 (inactive) | 0.138 | 3.5 (inactive) | 1.19 (inactive) | 0.123 (inactive) | 0.663 (inactive) | -0.268 | 1.16 (inactive) | 0.861 (inactive) | 0.275
NCCCCCNC(=O)[C@@H]1C[C@@H]2C(=O)NCC(=O)N2[C@@H]1c1cccc(OCCO)c1 | 1.81 (inactive) | 0.165 | 2.11 (inactive) | 0.282 (inactive) | -0.874 (inactive) | 0.154 (inactive) | 0.121 | 1.44 (inactive) | -0.373 (inactive) | 2.89
[N-]=[N+]=Nc1ccccc1[C@@H]1OC(c2ccc(OCCCO)cc2)=N[C@]1(Cc1ccccc1)C(=O)NCC(O)CO (stereo not given in full) | 0.792 (inactive) | 0.665 | 31 (active) | 28 (active) | 2.32 (inactive) | 6.87 (inactive) | -0.0152 | -1.36 (inactive) | 1.07 (inactive) | -0.606
CC(C)N1CC=CC23O[C@@H]4C=CCOC(=O)[C@@H]4[C@H]2C(=O)N(CCCO)[C@@H]3C1=O (stereo not given in full) | 2.97 (inactive) | -0.14 | 1.08 (inactive) | 0.0983 (inactive) | 0.976 (inactive) | -0.137 (inactive) | 1.89 | 0.0484 (inactive) | -1.52 (inactive) | -1.36
COC(=O)[C@@]1(Cc2ccc(OC)cc2)[C@@H]2C(=CC(=O)[C@H]2CC(=O)C(=O)N(C)C)CN1C(=O)c1ccccc1 | -2.06 (inactive) | 0.485 | 2.07 (inactive) | 0.584 (inactive) | 0.481 (inactive) | 1.38 (inactive) | 0.808 | -0.192 (inactive) | 1.39 (inactive) | 1.32
[N-]=[N+]=NCc1ccccc1C[C@@]1(C(=O)NCc2ccccc2)N=C(c2ccc(OCCCO)cc2)O[C@@H]1c1ccccc1N=[N+]=[N-] | -0.0632 (inactive) | -0.221 | 32.6 (active) | 33.3 (active) | 2.4 (inactive) | 3.61 (inactive) | 0.108 | 0.0504 (inactive) | -0.437 (inactive) | -1.22
O[C@@H](Cc1ccccc1)[C@@H](/C=C/C1CC1)N(CC#Cc1ccccc1)Cc1cccc(Cl)c1 | 1.96 (inactive) | 0.161 | 1.49 (inactive) | 0.761 (inactive) | 0.124 (inactive) | 0.23 (inactive) | 0.715 | 0.166 (inactive) | 0.727 (inactive) | -0.406
COC(=O)c1c2oc(c1C(=O)OC)C(=O)N(Cc1ccccc1)Cc1cn(nn1)C[C@H](Cc1ccccc1)NC(=O)N[C@H](CO)CC2 | 0.959 (inactive) | -0.0942 | 1.67 (inactive) | 0.393 (inactive) | -0.252 (inactive) | 0.213 (inactive) | 1.18 | -1.13 (inactive) | 1.06 (inactive) | -0.397
CCCC[C@@H]1C[C@H]1[C@@H](NC(=O)c1cccs1)c1ccc(C(F)(F)F)cc1 | -2.61 (inactive) | 0.101 | 1.5 (inactive) | 0.987 (inactive) | 0.247 (inactive) | 0.592 (inactive) | -0.79 | -0.934 (inactive) | -2.08 (inactive) | -0.948
CC(=O)c1ccc(C(O)C2C=CC3C(=O)N(c4ccccc4)C(=O)C3N2Nc2ccc(C#N)cc2)cc1 (stereo not given) | -1.54 (inactive) | 0.192 | 18 (active) | 2.58 (inactive) | 1.27 (inactive) | 1.44 (inactive) | -1.15 | -2.48 (inactive) | -5.89 (inactive) | -4.43
Cc1ccc(S[C@]2(C(=O)NCC(F)(F)F)CC(=O)N(C3CCCCC3)[C@@H]2c2ccc(CO)cc2I)cc1 | 0.439 (inactive) | -0.0879 | 4.35 (inactive) | 1.29 (inactive) | -0.178 (inactive) | 0.524 (inactive) | -0.283 | 1.04 (inactive) | 0.661 (inactive) | 2.07
O=C1O[C@@H](c2ccccc2)[C@@H](c2ccccc2)N2[C@@H](c3ccc(OCCO)cc3)[C@]3(C(=O)Nc4ccccc43)[C@@H](C(=O)O)[C@H]12 | 0.635 (inactive) | 1.46 | 7.13 (inactive) | -1.02 (inactive) | -0.202 (inactive) | -1.62 (inactive) | 1.52 | 0.262 (inactive) | -0.444 (inactive) | -0.985
COC(=O)[C@@]1(Cc2ccccc2)[C@H]2c3cc(C(=O)N(C)C)n(Cc4c(CO)[nH]cc(C)c4=O)c3C[C@H]2CN1C(=O)c1ccccc1 | -1.16 (inactive) | 0.0004 | 0.758 (inactive) | -0.16 (inactive) | 0.338 (inactive) | 0.248 (inactive) | -0.482 | 0.495 (inactive) | 0.334 (inactive) | -1.91
CCOC(=O)c1ccc(NC(=O)O[C@H]2[C@H](OC(=O)Nc3ccc4c(c3)OCO4)[C@H](OC(=O)Nc3ccc4c(c3)OCO4)[C@@H](OC)O[C@@H]2CO)cc1 | -0.351 (inactive) | 0.408 | 23.4 (active) | 6.99 (inactive) | 0.726 (inactive) | 1.55 (inactive) | -0.535 | -0.984 (inactive) | -0.54 (inactive) | -1.28
